# A selection: hits, their analogues and other compounds. The true share with any hit is near 1.1%.
# Epigenetic mod: derepresses silenced GFP locus in mouse C127i cells; mouse C127i GFP locus derepression, cytometry, 30 h; Potency, µM (doses to about 46.1 µM), inactives show top-dose GFP derepression (activation); actives 0.09% (n = 68,000); AID 597; note: % of control where 0% means no effect
#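 Derepression screen: silenced CMV-GFP reporter in murine C127i cells, 30 h compound incubation at 37 C, washed cells imaged by laser-scanning cytometer to enumerate GFP-expressing objects of 20 to 120 um.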
# HBB splice mod: modulators of hemoglobin beta chain splicing; HBB splicing reporter cell assay, activation; EGFP reporter with mutant IVS2-654 intron; response scale: normalised to 500 nM splice-correcting PNA; Potency, µM (top dose mostly 46.1 µM), for the others: at the top dose activation, usual class: activators; actives 0.06% (n = 65,000); AID 925; note: potency is the fitted concentration of half-maximal effect; 0% is about no effect
#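 Compounds were applied for 2 days to HeLa EGFP-654 cells, 500/well in Optimem with 2% FCS. The reporter's EGFP is disrupted by mis-splicing of beta-globin intron IVS2-654. Readout: summed well GFP fluorescence from 488 nm laser scanning; reference was 500 nM antisense […] 654 PNA.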
# USP2a inhib: USP2a (human) protease inhibition. O75604. USP2a enzymatic assay, qHTS inhibition. Potency, µM (top dose mostly 38.3 µM), for inactives: at the top dose activity change, negative = inhibition, hits mostly inhibitors. actives 0.1% (n = 60,000); note: potency is the fitted concentration of half-maximal effect; nearly all actives have a fitted effect of over 60% in size
#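 Inhibition is measured in a cell-free coupled assay with 20 nM USP2 core, 20 nM Ub-PLA2 and 20 uM NBD C6-HPC, 2.5 h incubation. Activity normalized to NEM control.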
# GBA mod: human lysosomal glucosylceramidase modulation; purified enzyme, resorufin glucoside fluorescence (screen aimed at inhibitors), 20 min; Potency, µM; actives 1.1% (n = 48,000); AID 360; in the data active = potency below about 15 µM; inconclusive = mostly about 16 µM to 33 µM;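 note: potency is the fitted concentration of half-maximal effect; the screen sought inhibitors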
# Target sequence (P04062 whole entry, looked up): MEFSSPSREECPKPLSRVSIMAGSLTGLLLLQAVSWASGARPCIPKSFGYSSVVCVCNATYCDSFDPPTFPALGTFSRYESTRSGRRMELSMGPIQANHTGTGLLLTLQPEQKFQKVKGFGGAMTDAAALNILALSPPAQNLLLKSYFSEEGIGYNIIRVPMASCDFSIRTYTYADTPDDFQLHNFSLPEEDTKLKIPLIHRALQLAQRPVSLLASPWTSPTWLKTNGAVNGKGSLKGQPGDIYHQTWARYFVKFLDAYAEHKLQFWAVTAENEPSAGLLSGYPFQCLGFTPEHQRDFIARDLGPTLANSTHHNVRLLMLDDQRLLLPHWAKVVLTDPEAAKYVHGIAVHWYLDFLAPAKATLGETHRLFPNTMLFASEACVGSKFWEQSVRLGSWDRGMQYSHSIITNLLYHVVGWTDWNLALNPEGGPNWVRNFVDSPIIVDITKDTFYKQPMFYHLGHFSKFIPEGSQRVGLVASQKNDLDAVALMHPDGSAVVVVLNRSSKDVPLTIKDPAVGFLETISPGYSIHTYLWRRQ
#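 Wild-type enzyme at 0.2 nM final in 50mM citric acid/KH2PO4, 10mM sodium taurocholate, 0.01% tween-20, pH 5.9, with resorufin beta-D-glucopyranoside at 30 uM final. Compounds titrated, 20 min at RT, red fluorescence read; AC50 from titration.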
# Hsp90 Hop PPI: changes Hsp90-Hop TPR2A binding signal, up or down; AlphaScreen TPR2A-His6 binding biotin-Hsp90 C-terminal peptide; Potency, µM (doses to about 57 µM), for the others: top-dose activity change, negative = inhibition; actives 0.44% (n = 71,000); AID 595; active = well fitted curve in either direction with a large enough effect; inconclusive = small, poorly fitted or top-dose-only effect, or another doubt; note: potency is the fitted concentration of half-maximal effect; % is set by controls: 0 for no effect and ±100 for the full control effect
# UbGFP stabilizer: inhibits proteasome, raising ubiquitin-GFP reporter fluorescence | Potency, µM (doses to about 45.9 µM), for the others: top-dose activation (GFP accumulation), hits mostly activators | Ubiquitin-GFP reporter cells, proteasome inhibition, GFP fluorescence; response scale: untreated = 0%, 10 µM MG-132 = 100% | 67,000 tested, under 10 active; active = well fitted activation curve with a large enough effect, not every such curve was filed as active; inconclusive = small, poorly fitted or top-dose-only effect, or another doubt; inactive = no such curve, though single readings can be large or run the other way; note: potency is the fitted concentration of half-maximal effect
#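 U2OS cells stably expressing ubiquitin(G76V)-GFP, seeded overnight in 0.5% FBS medium, were exposed to compounds (qHTS, 46 uM to 2.9 nM) for 4 hr at 37 °C. GFP-positive cells were counted by laser cytometry (488 ex/515 em), normalized between basal and 10 uM MG-132.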
# * hit, by the source's call; ? = inconclusive; . = no result shown; [ ] = remark or other dose. Unless noted, calls come from the whole dose curve; as a rule, active = well fitted curve in the direction sought with a large enough effect; inconclusive = small, poorly fitted or top-dose-only effect, or another doubt; inactive = no such curve, though single readings can be large; an effect the other way counts as inactive or inconclusive.
SMILES,Epigenetic mod,HBB splice mod,USP2a inhib,GBA mod,Hsp90 Hop PPI,UbGFP stabilizer
CCCn1c2ccccc2c2nc3ccccc3nc21,0.0%,-1.6%,?,>76.9,?,-6.1%
CCN1CCN(c2ncc(C(=O)Nc3c(F)cc(F)cc3Br)c3ccccc23)CC1,1.8%,-0.9%,25.7%,12.4*,-0.3%,-4.6%
Cc1cc(NC(=O)c2sc(Nc3cccc(C(F)(F)F)c3)nc2N)no1,-3.1%,.,15.5%,11.8*,-11.4%,-4.9%
CCc1nnc(NC(=O)c2ccc(S(=O)(=O)N3CCCCCC3)cc2)s1,-1.3%,-4.6%,5.9%,1.43*,-1.1%,-1.7%
CCC12CN3CC(CC)(CN(C1)C3c1ccc(OC(C)C)cc1)C2=O (stereo not drawn),0.0%,1.9%,-0.4%,4.26*,2.5%,-12.7%
COC(=O)Cc1nnc(NC(=O)c2ccccc2)s1,0.0%,1.3%[0.369 µM],0.0%,.,-3.4%,-2.6%
COCCn1c(=O)c(C)nc2cnc(Oc3cccc(Cl)c3)nc21,0.0%[9.22 µM],-0.3%,104.2%,.,-5.5%,12.0%
CCc1nnc(NC(=O)c2ccncc2)s1,-3.7%,1.2%[1.84 µM],-3.2%,>76.9,-1.0%,?
O=C(CSCc1ccccc1Cl)N1CCN(c2ccccn2)CC1,3.9%,3.4%,10.0%,14.9*,3.0%,-11.4%
CC(=O)Nc1ccc(S(=O)(=O)Nc2cccc(-c3nc4cc(C)ccc4o3)c2)cc1,-5.4%,-0.7%,29.7%,7.86*,-2.3%,-1.4%
CC(=O)Nc1ccc(S(=O)(=O)N2CCN(c3nc(NC4CCCC4)c4ccccc4n3)CC2)cc1,-1.5%,-2.7%[0.0738 µM],20.0%[7.66 µM],.,-13.0%[11 µM],-3.7%[9.17 µM]
CCCCCCCCCCCCCc1ccco1,.,.,-15.3%,.,.,.
O=C(c1ccco1)N1CCC[C@@]2(CCN(C(c3ccccc3)c3ccccc3)C2)C1,-2.3%[9.22 µM],-1.3%,150.5%,.,-3.9%,4.8%
COCCn1nnnc1C(c1ccc(OC)c(OC)c1)N1CCN(c2nc3ccccc3s2)CC1 (stereo not drawn),-1.2%,-0.8%,27.2%,5.98*,-3.4%,0.0%
CC1=NNC(=S)NCCCN2CCN(CCCNC(=S)NN=C(C)C=NNC(=S)NCCCN3CCN(CCCNC(=S)NN=C1)CC3)CC2,-2.2%[9.22 µM],2.0%[9.22 µM],.,.,3.98µM*,-2.9%[9.17 µM]
COc1ccc(OC)c(NC(=O)C2CCCC2)c1,-1.7%,0.0%,-4.8%,>76.9,-1.1%,5.3%
O=C1[C@@H]2[C@H]3[C@H](O)[C@H](O)C/C(=N/OC[C@@H](O)COCc4ccco4)[C@H]3CC[C@H]2C(=O)N1c1ccc(F)cc1F,.,-2.1%[9.22 µM],.,.,.,.
O=C1C(C=NCCCn2ccnc2)=C(O)c2ccccc21,-1.5%,0.5%[0.0738 µM],0.8%[7.66 µM],.,3.16µM*,-9.9%[9.17 µM]
Clc1ccc(Cn2ncc3c(N4CCCCC4)ncnc32)c(Cl)c1,6.7%,0.1%[0.369 µM],4.3%,11*,-0.9%,.
O=c1cnc2cnc(Nc3ccccc3)nc2n1C[C@H]1CCCO1,-0.4%[9.22 µM],3.6%,9.0%,.,-6.4%,-2.0%
O=C(c1ccncc1)N1CCC2(CC1)CCN(c1ccccc1)CC2,-2.3%[9.22 µM],3.9%,-13.5%,.,0.9%,-11.0%
Cn1cccc1C(=O)OCc1cc(Cl)cc2c1OCOC2,1.0%,-0.3%[57.5 µM],12.9%,12.2*,8.5%,-3.8%
COc1ncc2ncc(=O)n(CCC#N)c2n1,2.7%[9.22 µM],0.3%,-11.7%,.,0.5%,2.6%
CC(C)C(C)(C#N)NC(=O)CSc1nc2scc(-c3ccco3)c2c(=O)n1-c1ccccc1 (stereo not drawn),-1.3%,0.0%[57.5 µM],29.4%,15.1*,-1.9%,-1.0%
Oc1c([C@H](Nc2ccccn2)c2ccccc2)ccc2cccnc12,5.7%[9.22 µM],2.4%[9.22 µM],.,.,?,-3.5%[9.17 µM]
O=c1oc2ccccc2n1CCn1c2ccccc2c2nc3ccccc3nc21,2.3%,-0.4%,10µM*,>76.9,4.4%,-11.4%
FC(F)(F)c1cc(-c2ccco2)nc(-n2cnc3ccccc32)n1,-2.4%,-0.9%,-2.8%,11.8*,-0.6%,-5.5%
COC(=O)C/C=C\[C@@H](C)[C@@H](/C=N\O[C@@H]1O[C@H](COC(C)=O)[C@H](OC(C)=O)[C@H](OC(C)=O)[C@H]1OC(C)=O)OC,.,0.7%[9.22 µM],.,.,.,.

# Assay outcomes as filed in PubChem.
